# Results taken from PubChem BioAssay (NCI).
# Compounds without any hit were thinned out: in the full panel of roughly 83,000, 20% have a hit.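 Cells were grown in 96-well plates and exposed to the test compound at a single concentration for 48 hours; results are reported as percent growth, with values below 10 considered active.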 Active and inactive are the calls of the source.
# Tested on: NCI-H522 lung
# Test: NCI-60 one-dose screen, 48 h (100 = growth as untreated, 0 = no growth, -100 = all killed)
# Conditions: 10 µM unless noted
# Protocol: Growth inhibition of the NCI-H522 human Non-Small Cell Lung tumor cell line is measured as a screen for anti-cancer activity. Cells are grown in 96 well plates and exposed to the test compound for 48 hours. Compounds are tested at a single concentration, which is 10^-5 M for most compounds. The reported endpoint is percent growth (GI% or GIPRCNT), where numbers from 0 - 100% represent growth inhibition, and numbers from -100% - 0 represent cell death. For example, a value of 40 represents 60% growth inhibition. A value of 0 means no net growth occurred over the course of the experiment. A value of -40 indicates 40% of cells at the beginning of the experiment died by the end of the experiment. A value of -100 means all cells are dead at the end of the experiment.
# NCI-60 Human Tumor Cell Lines Screen was performed using the standard one-dose NCI protocol, which is described in more detail at https://dtp.cancer.gov/discovery_development/nci-60/default.htm.
# Compounds with GIPRCNT values below 10 were considered active. Activity score was based on GIPRCNT using the following formula: […]
# Score is 0 for GIPRCNT values of 100 or above, 50 for GIPRCNT values of 0, and 100 for GIPRCNT values of -100.
row,SMILES,growth
1,C=C1C(=O)O[C@H]2[C@H]1CC/C(COC(=O)C(=O)c1c[nH]c3ccccc13)=C\CC[C@@]1(C)O[C@@H]21,-62% (active)
2,COCCN(C(=O)c1ccc(F)cc1F)c1c(N)n(Cc2ccccc2)c(=O)[nH]c1=O,98.3% (inactive)
3,O=Cc1ccc(O)c2ncccc12,51.8% (inactive)
4,CCOP(=O)(OCC)C1CP(=O)(c2ccccc2)CC(C)=C1Cl (stereo not given),65.3% (inactive)
5,Cc1ccc(NS(=O)(=O)c2ccc3c(c2)C(=O)CC(c2ccc(C(=O)C(C)C)cc2)N3)cc1C (stereo not given),60.5% (inactive)
6,COC(=O)[C@]12CC[C@@H](C)[C@H](C)[C@@H]1C1=CC[C@@H]3[C@@]4(C)C(C=O)=C[C@@](C)(COC(C)=O)[C@@H]4[C@H](O)C[C@@]3(C)[C@]1(C)CC2,-35% (active)
7,O=C(Nc1ccc(Nc2ccncc2)cc1)c1ccc(C(=O)Nc2ccc(Nc3ccncc3)cc2)cc1,47.4% (inactive)
8,Cc1ccc(-n2nc3c(c(C#N)c2=O)CC(c2ccccc2Cl)C([N+](=O)[O-])=C3O)cc1 (stereo not given),89% (inactive)
9,Cc1cccc(NC(=O)N/C(N)=N/c2nc(C)c(C)s2)c1,24.2% (inactive)
10,Cc1ccc(Cl)cc1NC(=O)c1cc2ccccc2cc1O,-18% (active)
11,O=c1c2cc(F)ccc2sc2c(Nc3cccnc3)nc3ccccc3c12,94.3% (inactive)
12,COc1ccc2c(c1)[nH]c(=O)c1c3cccnc3cn21,12% (inactive)
13,COc1ccc(S(=O)(=O)NCCNc2nccc(-c3c(-c4cccc(F)c4)nc4sccn34)n2)cc1,48.1% (inactive)
14,Cc1cc(C(=O)c2ccccc2)c(C)c2c1[nH]c1ccc(Cl)cc12,20.8% (inactive)
15,COc1ccccc1N1C(=O)/C(=C/C2=Cc3ccccc3OC2)SC1=S,90% (inactive)
16,COc1nc(N(C)O)nc(N(C)O)n1,56.5% (inactive)
17,O=c1ccn2nc3ccccc3c2[nH]1,91.9% (inactive)
18,Nc1n[nH]c2cc(F)c([C@@H]3Nc4c(F)cc5[nH]ncc5c4[C@H]4C5CCC(C5)[C@@H]34)cc12 (stereo not given in full),14.9% (inactive)
19,O=c1c2cc(F)ccc2sc2c(NCCCN3CCCC3)nc3ccccc3c12,25.1% (inactive)
20,COC(=O)[C@]12CC[C@@H](C)[C@H](C)[C@@H]1C1=CC[C@@H]3[C@@]4(C)C(C=O)=C[C@@](C)(COS(C)(=O)=O)C4[C@H](O)C[C@@]3(C)[C@]1(C)CC2 (stereo not given in full),-82.6% (active)

row,SMILES,growth
1,Cc1nc2ccccc2c(/C=C/c2ccc(Cl)cc2)c1C(=O)/C=C/c1ccc(F)cc1,1.17% (active)
2,O=C1/C(=C/c2ccc(Br)cc2)C=C(c2ccccc2)N1CCc1ccccc1,31.2% (inactive)
3,CN(Cc1cnc2nc(N)nc(N)c2n1)c1ccc(C(=O)N[C@@H](CCc2nn[nH]n2)c2nn[nH]n2)cc1,40.9% (inactive)
4,CN1C(=O)N(C)C2C1NN=c1s/c(=C\c3ccccc3)c(=O)n12 (stereo not given),12.5% (inactive)
5,c1ccc2cc3nc4cc5ccccc5cc4nc3cc2c1,99% (inactive)
6,C[C@H]1[C@H]2[C@H]3CC[C@@H]4[C@@]5(C)C/C(=C/c6cccnc6)C(=O)C(C)(C)[C@@H]5CC[C@@]4(C)[C@]3(C)CC[C@]23CO[C@]1(C)[C@@H](C(=O)/C=C\c1cccnc1)C3,-34.4% (active)
7,O=C1/C(=C/c2ccccc2)CCc2nc3ccccc3c(/C=C/c3ccc(Cl)cc3)c21,71.1% (inactive)
8,COc1cccc(-c2nn(-c3ccccc3)cc2-c2ccnc(NCCNC(=O)Nc3ccccc3)c2)c1,47.6% (inactive)
9,O=C1/C(=C\c2c[nH]c3ccccc23)c2ccccc2N1c1c(Cl)cccc1Cl,-57.9% (active)
10,Cc1cccc(-c2nc(N(C)c3ccc4ncsc4c3)c3ccccc3n2)n1,30.4% (inactive)
11,OC(c1cccc(-n2ccc(C(F)(F)F)n2)c1)c1cnccc1NC1CCCCCC1 (stereo not given),43.9% (inactive)
12,COc1ccc(-c2nc(SCCC(C)C)nc(N/N=C\c3ccccc3O)c2C#N)cc1,84.6% (inactive)
13,CCOC(=O)c1c2ncccc2n2c(=O)n(-c3ccccc3C)nnc12,93.3% (inactive)
14,COc1cccc(-c2nn(-c3ccccc3)cc2-c2ccnc(NCCNC(=O)Nc3ccc(Cl)c(Cl)c3)c2)c1,-14.9% (active)
15,N#CC1=C(NC=O)Oc2c(ccc3ccccc23)C1c1ccccc1 (stereo not given),-2.8% (active)
16,COc1ccc(/C=c2\nc3n(-c4ccccc4)c4nc5c6c(sc5c(=N)n4n-3c2=O)CCCC6)cc1,83.4% (inactive)
17,Cc1ccc(/C=C2\C(=O)N(C)c3ccc(S(=O)(=O)Nc4ccc(C(C)(C)C)cc4)cc32)s1,43.4% (inactive)
18,CN(C)CC1C(=O)O[C@H]2[C@H]1CC/C(COC(=O)c1cc3ccccc3[nH]1)=C\CC[C@@]1(C)O[C@@H]21 (stereo not given in full),-91.2% (active)
19,COc1ccc(C2=Nc3c(N)ncnc3NC(c3ccc4c(c3)OCO4)C2)cc1 (stereo not given),87.4% (inactive)
20,Cn1c(-c2c(N)n(Cc3ccc(C(F)(F)F)cc3)c3nc(C#N)c(C#N)nc23)nc2ccccc21,-3.31% (active)
